According to PubChem BioAssay (Tox21):
Values joined by “and” are separate entries in the source; they are usually repeats but may differ in a detail not shown here. Equal values may be shown once. Records with an inconclusive call do not appear. A call without a number means that no potency is given here. The source holds several records for some structures; these can differ, active in one and inactive in another. Active and inactive are the calls of the source. Unless noted, calls come from the whole dose curve.

How the values were obtained:
[1] = qHTS assay to identify small molecule antagonists of the sonic hedgehog signaling (Shh) pathway (AID 1259369); note: nearly all actives have a fitted effect of over 45% in size; note: potency is the fitted concentration of half-maximal effect
Method in brief: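 NIH/3T3-derived Gli1-Luc reporter cells plated 4 h, dosed with compound, then stimulated with conditioned medium for 24 h at 37 C. Firefly luciferase luminescence read after 30 min with detection reagent at room temperature.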

[2] = target: Estrogen receptor beta (Homo sapiens) (UniProt Q92731); experiment: qHTS assay to identify small molecule agonists of the estrogen receptor beta (ER-beta) signaling pathway (AID 1259377; active = well fitted activation curve with a large enough effect in the signal ratio in the repeat runs, not every such curve was filed as active; the % refers to the signal ratio; note: potency is the fitted concentration of half-maximal effect)
Chain of Estrogen receptor beta (Homo sapiens) (Q92731 whole entry, looked up): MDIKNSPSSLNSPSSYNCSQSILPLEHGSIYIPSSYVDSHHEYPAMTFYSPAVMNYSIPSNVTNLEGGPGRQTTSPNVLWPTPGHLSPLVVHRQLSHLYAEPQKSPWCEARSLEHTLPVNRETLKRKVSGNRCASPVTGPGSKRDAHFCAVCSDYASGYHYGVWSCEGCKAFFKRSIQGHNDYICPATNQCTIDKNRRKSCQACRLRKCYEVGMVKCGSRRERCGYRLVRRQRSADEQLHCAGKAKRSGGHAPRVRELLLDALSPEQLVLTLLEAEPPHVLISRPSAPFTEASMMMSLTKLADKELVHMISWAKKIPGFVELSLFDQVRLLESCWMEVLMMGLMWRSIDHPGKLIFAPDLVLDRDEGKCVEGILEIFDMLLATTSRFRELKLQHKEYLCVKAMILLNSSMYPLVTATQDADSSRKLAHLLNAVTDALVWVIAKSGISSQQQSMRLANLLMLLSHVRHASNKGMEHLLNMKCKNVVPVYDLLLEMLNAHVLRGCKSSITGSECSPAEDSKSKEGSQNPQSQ
Method in brief: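 HEK293T ER-beta-UAS-bla; 2% charcoal-stripped FBS; cells pre-incubated 6 hr, compound 16 hr, 37C/5% CO2; LiveBLAzer B/G FRET substrate 2 h RT; fluorescence intensity read.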

[3] = target: Estrogen receptor beta (Homo sapiens) (UniProt Q92731); experiment: qHTS assay to identify small molecule antagonists of the estrogen receptor beta (ER-beta) signaling pathway (AID 1259378; active = well fitted inhibition curve with a large enough effect in the signal ratio in the repeat runs, not every such curve was filed as active; the % refers to the signal ratio; note: potency is the fitted concentration of half-maximal effect)
Method in brief: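 ER-beta-UAS-bla HEK293T cells in 2% charcoal-stripped FBS medium treated with compound plus 1nM final 17-beta-estradiol for 16 hr at 37C. Beta-lactamase reporter read by FRET substrate fluorescence after 2 hours at room temperature.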

[4] = qHTS assay to identify small molecule agonists of the androgen receptor (AR) signaling pathway in the presence of an antagonist - cell viability counter screen (AID 1259379; active = well fitted curve in the direction sought with a large enough effect in the repeat runs; an effect the other way counts as inactive or inconclusive; note: nearly all actives have a fitted effect of over 25% in size; note: potency is the fitted concentration of half-maximal effect)
Method in brief: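 MDA-kb2 cells (MMTV-luciferase, AR/GR), 3,000/well, 5 h attachment, then 3.0 µM nilutamide (final) and compounds at 15 concentrations. Viability by CellTiter-Fluor fluorescence after 16 h at 37 °C, 0% CO2, in the reporter wells.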

[5] = qHTS assay to identify small molecule agonists of the estrogen receptor beta (ER-beta) signaling pathway - cell viability counter screen (AID 1259380; active = well fitted curve in the direction sought with a large enough effect in the repeat runs; an effect the other way counts as inactive or inconclusive; note: nearly all actives have a fitted effect of over 30% in size; note: potency is the fitted concentration of half-maximal effect)
Method in brief: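 ER-beta-UAS-bla HEK293T cells in medium with 2% charcoal-stripped FBS, pre-incubated 6 hr, then treated 16 hr at 37C. Cytotoxicity read in the same wells by CellTiter-Glo luminescence after 30 min at room temperature.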

[6] = qHTS assay to identify small molecule antagonists of the estrogen receptor beta (ER-beta) signaling pathway - cell viability counter screen (AID 1259382; active = well fitted curve in the direction sought with a large enough effect in the repeat runs; an effect the other way counts as inactive or inconclusive; note: nearly all actives have a fitted effect of over 55% in size; note: potency is the fitted concentration of half-maximal effect)
Method in brief: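 ER-beta-UAS-bla HEK293T cells in 2% charcoal-stripped FBS medium, treated with compound plus 1 nM 17-beta-estradiol for 16 h at 37C. Viability read by CellTiter-Glo luminescence after 30 min at room temperature in the same wells.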

[7] = target: Estrogen receptor (Homo sapiens) (UniProt P03372); experiment: qHTS assay to identify small molecule agonists of the estrogen receptor alpha (ER-alpha) signaling pathway in the presence of an antagonist (AID 1259383); note: nearly all actives have a fitted effect of over 15% in size; note: potency is the fitted concentration of half-maximal effect; for activation: top concentration of the series differs between compounds
Chain of Estrogen receptor (Homo sapiens) (P03372 whole entry, looked up): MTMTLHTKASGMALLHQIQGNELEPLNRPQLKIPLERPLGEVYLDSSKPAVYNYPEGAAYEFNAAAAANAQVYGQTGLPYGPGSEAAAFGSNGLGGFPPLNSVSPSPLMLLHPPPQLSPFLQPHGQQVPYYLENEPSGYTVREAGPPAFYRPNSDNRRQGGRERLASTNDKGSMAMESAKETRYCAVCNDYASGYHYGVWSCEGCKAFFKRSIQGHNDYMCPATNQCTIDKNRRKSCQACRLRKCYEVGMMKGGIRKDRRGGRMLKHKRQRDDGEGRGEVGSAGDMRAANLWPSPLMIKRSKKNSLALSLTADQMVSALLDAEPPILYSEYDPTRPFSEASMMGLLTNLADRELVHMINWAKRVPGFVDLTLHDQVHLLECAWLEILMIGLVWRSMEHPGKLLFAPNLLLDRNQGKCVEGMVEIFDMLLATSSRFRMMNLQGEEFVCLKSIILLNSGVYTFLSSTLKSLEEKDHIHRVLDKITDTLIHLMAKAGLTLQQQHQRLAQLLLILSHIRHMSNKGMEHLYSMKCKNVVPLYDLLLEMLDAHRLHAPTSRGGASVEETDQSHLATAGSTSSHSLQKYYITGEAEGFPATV
Method in brief: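 VM7Luc4E2 cells express endogenous full-length ER-alpha with an ERE-luciferase reporter and were hormone-deprived for 5 days. Compounds at 15 concentrations were added with 10.0nM ICI-182,780 for 22hr at 37C. Luminescence was read with ONE-Glo.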

[8] = qHTS assay to identify small molecule agonists or antagonists of the thyroid stimulating hormone receptor (TSHR) signaling pathway - wild type cell line counter screen (AID 1259384)
Method in brief: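 Wild-type Hek293 cells, 800/well, 18 h at 37C, then compound with Ro20-1724 for 30 min RT. cAMP by HTRF (cAMP-d2/anti-cAMP cryptate), 1 h RT, fluorescence read. 15 concentrations, triplicates.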

[9] = target: Thyrotropin receptor (Homo sapiens) (UniProt P16473); experiment: qHTS assay to identify small molecule antagonists of the thyroid stimulating hormone receptor (TSHR) signaling pathway (AID 1259385); note: nearly all actives have a fitted effect of over 20% in size
Chain of Thyrotropin receptor (Homo sapiens) (P16473 whole entry, looked up): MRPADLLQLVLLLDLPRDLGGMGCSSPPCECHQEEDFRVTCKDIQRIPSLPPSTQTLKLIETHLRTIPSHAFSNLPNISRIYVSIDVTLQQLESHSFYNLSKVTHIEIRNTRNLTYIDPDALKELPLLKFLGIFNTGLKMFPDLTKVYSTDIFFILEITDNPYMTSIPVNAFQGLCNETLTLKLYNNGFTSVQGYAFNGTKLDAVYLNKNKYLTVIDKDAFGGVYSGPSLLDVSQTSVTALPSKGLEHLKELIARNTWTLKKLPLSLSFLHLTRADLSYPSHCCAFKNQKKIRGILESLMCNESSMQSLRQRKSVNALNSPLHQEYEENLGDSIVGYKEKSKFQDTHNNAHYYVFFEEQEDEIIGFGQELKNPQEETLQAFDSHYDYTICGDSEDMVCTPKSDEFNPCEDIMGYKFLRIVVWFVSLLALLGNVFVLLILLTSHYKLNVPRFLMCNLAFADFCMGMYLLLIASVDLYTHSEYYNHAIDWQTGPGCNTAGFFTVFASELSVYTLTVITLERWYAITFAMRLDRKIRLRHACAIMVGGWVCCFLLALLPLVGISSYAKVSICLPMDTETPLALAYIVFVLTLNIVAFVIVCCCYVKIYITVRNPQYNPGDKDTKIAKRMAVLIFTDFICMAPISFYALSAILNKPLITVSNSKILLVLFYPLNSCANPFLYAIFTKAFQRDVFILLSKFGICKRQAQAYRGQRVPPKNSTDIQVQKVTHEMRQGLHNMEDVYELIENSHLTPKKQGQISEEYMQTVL
Method in brief: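 TSHR-HEK293 cells (800/well) plated 18 h, then compounds with Ro20-1724 and TSH at 1.5 ng/mL final, 30 min at room temperature. cAMP quantified by HTRF (cAMP-d2/anti-cAMP-cryptate, 1 h); 15 concentrations in triplicate.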

[10] = target: Androgen receptor (Homo sapiens) (UniProt P10275); experiment: qHTS assay to identify small molecule agonists of the androgen receptor (AR) signaling pathway in the presence of an antagonist (AID 1259381); note: nearly all actives have a fitted effect of over 15% in size; note: potency is the fitted concentration of half-maximal effect
Chain of Androgen receptor (Homo sapiens) (P10275 whole entry, looked up): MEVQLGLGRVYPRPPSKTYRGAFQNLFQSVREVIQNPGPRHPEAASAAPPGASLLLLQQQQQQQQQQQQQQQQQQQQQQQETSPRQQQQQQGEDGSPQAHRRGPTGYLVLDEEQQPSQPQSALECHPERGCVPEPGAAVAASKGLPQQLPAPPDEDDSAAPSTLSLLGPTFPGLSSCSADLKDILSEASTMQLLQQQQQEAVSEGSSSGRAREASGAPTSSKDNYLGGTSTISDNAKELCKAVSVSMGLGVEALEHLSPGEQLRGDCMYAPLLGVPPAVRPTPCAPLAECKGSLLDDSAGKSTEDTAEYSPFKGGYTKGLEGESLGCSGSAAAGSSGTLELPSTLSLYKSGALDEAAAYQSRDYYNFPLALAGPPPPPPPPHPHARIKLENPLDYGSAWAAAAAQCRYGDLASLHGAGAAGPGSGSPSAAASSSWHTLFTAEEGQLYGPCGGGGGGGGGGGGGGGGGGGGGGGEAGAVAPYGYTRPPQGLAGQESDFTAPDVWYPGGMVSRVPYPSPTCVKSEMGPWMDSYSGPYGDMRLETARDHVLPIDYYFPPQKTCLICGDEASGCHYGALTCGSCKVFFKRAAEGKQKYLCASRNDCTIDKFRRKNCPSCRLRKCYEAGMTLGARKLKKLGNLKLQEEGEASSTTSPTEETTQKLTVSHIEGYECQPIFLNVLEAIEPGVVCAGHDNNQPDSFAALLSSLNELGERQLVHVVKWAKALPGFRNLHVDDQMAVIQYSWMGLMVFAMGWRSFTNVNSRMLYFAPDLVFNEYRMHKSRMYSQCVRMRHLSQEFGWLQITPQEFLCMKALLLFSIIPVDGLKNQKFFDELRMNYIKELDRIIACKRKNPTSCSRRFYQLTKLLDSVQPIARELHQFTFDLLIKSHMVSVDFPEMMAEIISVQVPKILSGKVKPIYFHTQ
Method in brief: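 MDA-kb2 cells carrying MMTV-luciferase (AR/GR responsive), 3,000 cells/well, co-treated with 3.0 uM nilutamide final. Compounds at 15 concentrations, 16 hr at 37C without CO2. Luciferase luminescence read after 30 min with ONE-Glo.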

Row | Structure (SMILES) | Potency [1] | Potency [2] | Potency [3] | Potency [4] | Potency [5] | Potency [6] | Potency [7] | outcome [8] | outcome [9] | Potency [10]
1 | CC(C)NC(C)C | inactive | inactive | inactive | inactive | inactive | inactive | inactive | inactive | inactive | 
2 | NC(=S)Nc1ccccc1 | inactive | inactive | inactive | 24.7 µM (active) and inactive | 44 µM (active) and inactive | 27.8 µM (active) and inactive | inactive | inactive | inactive | 
3 | Nc1cccnc1 | inactive | inactive | inactive | inactive | inactive | inactive | inactive | inactive | inactive | 
4 | CCC(C)(c1ccc(O)cc1)c1ccc(O)cc1 | 24.3 µM (active) and 61.1 µM (active) | inactive | 243 nM (active) | inactive | inactive | inactive | 9.68 µM (active) and 8.63 µM (active) | inactive | inactive | 
5 | CC(C)C(=O)OCC(C)(C)C(OC(=O)C(C)C)C(C)C (stereo not drawn) | inactive | inactive and 27.3 µM (active) | inactive | inactive | inactive | inactive | inactive and 27.3 µM (active) | inactive | inactive | 
6 | Cc1ccccc1[N+](=O)[O-] | inactive | inactive | inactive | inactive | inactive | inactive | inactive | inactive | inactive | 
7 | O=c1oc2ccccc2c(O)c1C(CC(O)c1ccc(-c2ccc(Br)cc2)cc1)c1ccccc1 (stereo not drawn) | inactive | inactive | 23000 nM (active) | inactive | inactive | inactive | inactive |  |  | 
8 | C=CC(=O)OCCO | 24.7 µM (active) and 27.3 µM (active) | inactive | inactive | inactive | inactive | inactive |  | inactive | inactive | 
9 | CCCCC(CC)COC(=O)Cl (stereo not drawn) | inactive | inactive | inactive | inactive | inactive | inactive | inactive | inactive | inactive | 
10 | CCCCN(CC)c1c([N+](=O)[O-])cc(C(F)(F)F)cc1[N+](=O)[O-] | inactive | inactive | inactive | inactive | inactive | inactive |  | inactive | inactive | 
11 | c1ccc(P(c2ccccc2)c2ccccc2)cc1 | inactive and 17.2 µM (active) | inactive | inactive | inactive | inactive | inactive | inactive | inactive | inactive | 
12 | Cc1cc(C)cc(C)c1 | inactive | inactive | inactive | inactive | inactive | inactive |  | inactive | inactive | 
13 | CCOP(=S)(OCC)O/N=C(\C#N)c1ccccc1 | inactive | inactive | inactive | inactive | inactive | inactive |  | inactive | inactive | 
14 | O=C(NC(=O)c1c(F)cccc1F)Nc1ccc(Cl)cc1 | inactive | inactive | inactive | inactive | inactive | inactive | inactive | inactive | inactive | 
15 | c1nc[nH]n1 | inactive | inactive | inactive | inactive | inactive | inactive | inactive | inactive | inactive | 
16 | COP(=S)(OC)Oc1cc(Cl)c(Cl)cc1Cl | inactive | inactive | inactive | inactive | inactive | inactive | inactive | inactive | inactive | inactive
17 | C#C[C@]1(O)CC[C@H]2[C@@H]3CCC4=CC(=O)CC[C@]4(C)[C@H]3CC[C@@]21C | inactive | inactive | inactive | inactive | inactive | inactive |  | inactive | inactive | 
18 | C=CCc1ccc(OC)cc1 | inactive | inactive | inactive | inactive | inactive | inactive |  | inactive | inactive | 
19 | c1ccc(NNc2ccccc2)cc1 | inactive | inactive | inactive | inactive | inactive | inactive |  | inactive | inactive | 
20 | CCCCCCCCOC(=O)c1ccccc1C(=O)OCCCCCCCC | inactive | inactive | inactive | inactive | inactive | inactive | inactive | inactive | inactive | inactive
21 | NNC(N)=S | 8.97 µM (active) and 12.2 µM (active) | inactive | 11.3 µM (active) and 30.6 µM (active) | inactive | 31.8 µM (active) | 12.7 µM (active) | inactive | inactive | inactive | 
22 | CC1(C)C(C=C(Cl)Cl)C1C(=O)OC(C#N)c1cccc(Oc2ccccc2)c1 (stereo not drawn) | inactive | inactive | inactive | inactive | inactive | inactive | inactive | inactive | inactive | 
23 | CNC(=O)N(C)c1nnc(C(C)(C)C)s1 | inactive | inactive | inactive | inactive | inactive | inactive | inactive | inactive | inactive | 
24 | Nc1ccc(Cl)c(Cl)c1 | inactive | inactive | inactive | inactive | inactive | inactive |  | inactive | inactive | 

Row | Structure (SMILES) | Potency [1] | Potency [2] | Potency [3] | Potency [4] | Potency [5] | Potency [6] | Potency [7] | outcome [8] | outcome [9] | Potency [10]
25 | Cc1c(COC(=O)[C@@H]2[C@H](/C=C(\Cl)C(F)(F)F)C2(C)C)cccc1-c1ccccc1 | inactive | inactive | inactive | inactive | inactive | inactive | inactive | inactive | inactive | 
26 | O=S(=O)(Oc1ccc(Cl)cc1)c1ccc(Cl)cc1 | inactive | inactive | inactive | inactive | inactive | inactive | inactive | inactive |  | 
27 | O=[N+]([O-])c1c(Cl)c(Cl)c(Cl)c(Cl)c1Cl | inactive | inactive | inactive | 60.8 µM (active) and 48.6 µM (active) | inactive | inactive | inactive |  |  | inactive
28 | Brc1ccc(Oc2cc(Br)c(Br)cc2Br)c(Br)c1 | inactive | inactive | inactive | inactive | 30.6 µM (active) | inactive | inactive |  |  | 
29 | CCCCCCCCCCCOC(=O)c1ccccc1C(=O)OCCCCCCCCCCC | inactive | inactive | inactive | inactive | inactive | inactive | inactive | inactive | inactive | 
30 | CCN(N=O)C(N)=O | inactive | inactive | inactive | inactive | inactive | inactive | inactive | inactive | inactive | 
31 | CC(O)CCO (stereo not drawn) | inactive | inactive | inactive | inactive | inactive | inactive |  | inactive | inactive | 
32 | CC(C)N(C(=O)SCC(Cl)=C(Cl)Cl)C(C)C | inactive | inactive | inactive | inactive | inactive | inactive |  | inactive | inactive | 
33 | C=CCN(CC=C)C(=O)C(Cl)Cl | inactive | inactive | inactive | inactive | inactive | inactive |  | inactive | inactive | 
34 | Oc1cc(Cl)c(Cl)cc1Cl | inactive | inactive | inactive | inactive | inactive | inactive |  | inactive | inactive | 
35 | CCC(C)c1ccc(O)cc1 (stereo not drawn) | inactive | inactive | inactive | inactive | inactive | inactive |  |  |  | 
36 | OCC(O)CO | inactive | inactive | inactive | inactive | inactive | inactive | inactive | inactive | inactive | 
37 | Nc1ccncc1 | inactive | inactive | inactive | inactive |  | inactive | inactive | inactive | inactive | inactive
38 | COC(=O)c1sccc1S(=O)(=O)NC(=O)Nc1nc(C)nc(OC)n1 | inactive | inactive | inactive | inactive | inactive | inactive | inactive | inactive | inactive | 
39 | O=Cc1ccco1 | inactive |  |  | inactive | inactive | inactive |  | inactive | inactive | 
40 | Nc1ccc(Cl)cc1N | inactive and 30.6 µM (active) |  |  | inactive |  |  |  | inactive | inactive | 4.86 µM (active)
41 | O=C(CCl)c1ccccc1 |  |  | inactive | inactive | inactive | inactive |  | inactive | inactive | 
42 | CC(C)c1ccc(CO)cc1 | inactive |  |  | inactive |  | inactive | inactive | inactive | inactive | 
43 | C=C(C)[C@H]1Cc2c(ccc3c2O[C@@H]2COc4cc(OC)c(OC)cc4[C@@H]2C3=O)O1 | 19.6 nM (active) and 5.45 µM (active) and inactive |  |  | 55.2 nM (active) and 38.6 nM (active) and 47.3 nM (active) |  | inactive |  | inactive | inactive | inactive
44 | CCC(=O)O[C@H]1CC[C@H]2[C@@H]3CCC4=CC(=O)CC[C@]4(C)[C@H]3CC[C@]12C | 30.6 µM (active) and 18.8 µM (active) |  |  | inactive |  | 61.1 µM (active) and inactive | 7.7 µM (active) and 9.44 µM (active) | inactive | inactive | 48.6 nM (active) and 47.3 nM (active)
45 | CCCCC(CC)COC(=O)c1ccc(C(=O)OCC(CC)CCCC)c(C(=O)OCC(CC)CCCC)c1 (stereo not drawn) | inactive |  |  | inactive |  | inactive |  | inactive | inactive | inactive
46 | Oc1ccc(-c2ccccc2)cc1 | inactive |  |  | inactive |  | inactive | inactive | inactive | inactive | 
47 | CCCCCCCCC(=O)NCc1ccc(O)c(OC)c1 | 12.2 µM (active) and inactive |  |  | inactive | inactive | inactive | inactive | inactive | inactive | 
